Results taken from PubChem BioAssay (EPA / NIEHS).
Inconclusive results are not listed. Calls of active or inactive are those of the source. Rule for the calls: active = hit-call score of the fitted dose curve at least 0.9, where 1 is the maximum; inconclusive = response in the unintended direction; inactive = score below 0.9.

Each compound was assayed on organic anion transporter (SLCO1B1), SLCO1B1 (gene 10599) (assay: CLD_SLCO1B1_48hr: CellzDirect (CLD) Gene Expression Assay for organic anion transporter (SLCO1B1) at 48 hours (AID 2283707)).
Protocol: CLD_48hr is a cell-based, multiplexed-readout assay that uses hepatocyte, a human liver primary cell, with measurements taken at 48 hours after chemical dosing in a 96-well plate.CLD_SLCO1B1_48hr is one of 16 assay component(s) measured or calculated from the CLD_48hr assay. It is designed to make measurements of mRNA induction, a form of inducible reporter, as detected with chemiluminescence signals by Quantitative Nuclease Protection Assay (qNPA) technology.Data from the assay component CLD_SLCO1B1_48hr was analyzed at the endpoint, CLD_SLCO1B1_48hr, in the positive analysis fitting direction relative to DMSO as the negative control and baseline of activity. Using a type of inducible reporter, gain-of-signal activity can be used to understand changes in the reporter gene as they relate to the gene SLCO1B1. Furthermore, this assay endpoint can be referred to as a primary readout. To generalize the intended target to other relatable targets, this assay endpoint is annotated to the transporter intended target family, where subfamily is organic anion transporter.
Human hepatocyte cultures were treated daily for two consecutive days with fresh dosing solutions containing appropriate concentrations of the 320 ToxCast chemicals (chemical identities were blinded to CellzDirect and other ToxCast collaborators), vehicle control (0.2% DMSO), and positive control inducers as summarized in Table 1. Due to the large number of treatment groups and chemicals examined, the ToxCast chemicals were divided into two groups (spanning two independent cultures of hepatocytes from separate donor preparations (Hu778: ToxCast plates 1 and 2; Hu776: ToxCast plates 3 and 4). Each preparation of human hepatocyte cultures was treated with respective vehicle control, medium only control, set of six positive controls/reference chemicals for the five hepatic receptor pathways, and a subset of eight of the ToxCast chemicals (indoxacarb, pyrithiobac-sodium, norflurazon, cyhalofop-butyl, methomyl, thiram, acetochlor, and propiconazole). These replicate data, coupled with internal replicates designed within the blinded ToxCast chemical library, provided additional data to evaluate interindividual differences between hepatocyte preparations and their potential impact on chemical profiles.Cell morphology and integrity were evaluated using phase-contrast microscopy as an indicator of hepatocyte cell health (Tyson & Green, 1987). Cultures for each treatment group (i.e., media, vehicle [0.2% DMSO], positive control inducers [multiple concentrations], and the ToxCast chemicals [multiple concentrations]) were observed and cell morphology was assessed relative to vehicle control cultures at each harvest time point (0, 6, 24, or 48 h). […] Images were evaluated at the conclusion of the study to assess changes in cell integrity and account for the effects of chemical exposure on uncharacteristic changes in concentration-dependent gene expression profiles. The results from these determinations of apparent cytotoxicity were annotated (yes/no) alongside the corresponding qNPA data for reference.At the conclusion of each treatment period, hepatocyte cultures (96-well) were washed with 1 volume of HBSS, lysed by addition of 25 ul ArrayPlate lysis buffer (HTG, Tucson, AZ), and 70 ul/well of Denaturation Oil, denatured by incubation at 95C for 10 min, and frozen at approximately -70C until analysis by nuclease protection assay (qNPA) (Roberts et al., 2007). For qNPA analysis, cell lysates were thawed at 50C for approximately 30 min, qNPA probes were added, and samples were incubated at 95C for 10 min to begin the detection process by denaturing the target RNA, dissociating the duplexes and secondary structure hybridization. At the conclusion of the hybridization period, S1 nuclease reagent was added to each sample to digest all nonprotected nucleotides at 50C for 60-90 min. […]

Row | Compound | outcome
1 | C=C(C)CN(CC)c1c([N+](=O)[O-])cc(C(F)(F)F)cc1[N+](=O)[O-] | inactive
2 | CCCC(=NOCC)C1=C(O)CC(CC(C)SCC)CC1=O (stereo unspecified) | inactive
3 | CS(=O)(=O)c1cc(C(F)(F)F)ccc1C(=O)c1cnoc1C1CC1 | inactive
4 | COc1ccc(-c2ccccc2)cc1NNC(=O)OC(C)C | inactive
5 | CC(C)=CC1C(C(=O)OCc2coc(Cc3ccccc3)c2)C1(C)C (stereo unspecified) | inactive
6 | O=C1C2CC=CCC2C(=O)N1SC(Cl)(Cl)Cl (stereo unspecified) | inactive
7 | CO/N=C(/C1=NOCCO1)c1ccccc1Oc1ncnc(Oc2ccccc2Cl)c1F | inactive
8 | CC(C)C1(C)N=C(c2ncccc2C(=O)O)NC1=O (stereo unspecified) | inactive
9 | CCN(CC)C(=O)C(C)Oc1cccc2ccccc12 (stereo unspecified) | inactive
10 | O=c1n(Cl)c(=O)n(Cl)c(=O)n1Cl | inactive
11 | CCOc1cc(C(C)(C)C)ccc1C1COC(c2c(F)cccc2F)=N1 (stereo unspecified) | inactive
12 | COc1cc(Cl)c(OC)cc1Cl | inactive
13 | COC(=O)NS(=O)(=O)c1ccc(N)cc1 | inactive
14 | O=C(O)c1c(Cl)ccc2cc(Cl)cnc12 | inactive
15 | OC(c1ccc(Cl)cc1)(c1ccc(Cl)cc1)C(Cl)(Cl)Cl | inactive
16 | COC(=O)NC(=S)Nc1ccccc1NC(=S)NC(=O)OC | inactive

Row | Compound | outcome
17 | COP(=O)(OC)O/C(C)=C/C(=O)N(C)C | inactive
18 | Clc1cccc(C(Cl)(Cl)Cl)n1 | inactive
19 | N#CN=C1SCCN1Cc1ccc(Cl)nc1 | inactive
20 | O=P(O)(O)CCCl | inactive
21 | COc1cc(OC)nc(NC(=O)NS(=O)(=O)c2ncccc2OCC(F)(F)F)n1 | inactive
22 | CC(C)N1C(=O)c2ccccc2NS1(=O)=O | inactive
23 | Nc1c(Cl)c(F)nc(OCC(=O)O)c1Cl | inactive
24 | CNC(=O)N(C)c1nnc(C(C)(C)C)s1 | inactive
25 | COP(=S)(OC)SCn1nnc2ccccc2c1=O | inactive
26 | Nc1cnn(-c2ccccc2)c(=O)c1Cl | inactive
27 | COCC(C)N(C(=O)CCl)c1c(C)csc1C (stereo unspecified) | inactive
28 | Cc1c(COC(=O)[C@@H]2[C@H](/C=C(\Cl)C(F)(F)F)C2(C)C)cccc1-c1ccccc1 | inactive
29 | CSC(=O)c1c(C(F)F)nc(C(F)(F)F)c(C(=O)SC)c1CC(C)C | inactive
30 | Nc1c(Cl)c(Cl)nc(C(=O)O)c1Cl | inactive
31 | Clc1nc(Cl)nc(Nc2ccccc2Cl)n1 | inactive
